Holding throughout (assay): qHTS profiling for inhibitors of Plasmodium falciparum proliferation (AID 504749); note: nearly all actives have a fitted effect of over 60% in size
Details in all cases: P. falciparum in erythrocytes, SYBR Green DNA, 72 h; series mostly up to 28.7 µM

One experiment has as its system CP265. The method in brief: (§1)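 P. falciparum-infected erythrocytes (0.3% parasitemia, 2.5% hematocrit final) were exposed to compounds for 72 h at 37 C in 5% CO2, then lysed with SYBR Green buffer overnight at room temperature; parasite DNA fluorescence was normalized to artemisinin and DMSO controls.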
In a further experiment the test system is CP266. A digest of the protocol: as §1
The next experiment has as its system CP269. A digest of the protocol:
as §1

The subject of a further experiment is CP291. The method in brief:
as §1

The subject of a further experiment is CP305. The method in brief: as §1
Another experiment relates to CP315. A digest of the protocol:
as §1

The next experiment deals with CP335. A digest of the protocol: as §1
In another experiment the test system is DFO2036. The method in brief: as §1
A further experiment concerns DIV14. The method in brief:
as §1

In another experiment the test system is DIV17. A digest of the protocol: as §1
A further experiment deals with Dd2. A digest of the protocol: as §1
The subject of another experiment is ECU. The method in brief: as §1
A further experiment concerns GB4. A digest of the protocol:
as §1

In another experiment the test system is CP268. A digest of the protocol: as §1
A further experiment deals with CP286. A digest of the protocol: as §1
For the next experiment, the system named is CP297. The method in brief:
as §1

A further experiment concerns CP325. The method in brief: as §1
The test system of another experiment is CP329. A digest of the protocol: as §1
The subject of the next experiment is DIV30. The method in brief:
as §1

The test system of the next experiment is FAB9. The method in brief: as §1

For 14 compounds, Potency results are on record in PubChem BioAssay (NCATS).

Records with an inconclusive call do not appear. Activity calls are given as the source filed them. Calls come from the whole dose curve; as a rule, active = well fitted inhibition curve with a large enough effect; inconclusive = small, poorly fitted or top-dose-only effect; inactive = flat fitted curve, though single readings scatter.
Potency is the fitted concentration of half-maximal effect.

On to `CC(C)(C)NC[C@H](O)COc1nsnc1N1CCOCC1`, for which the Potency in the experiment with CP265 was 6.31 µM (active); in the experiment on CP269 it was 15.1 µM (active); with CP291, 13.5 µM (active); in the experiment with CP305, 15.1 µM (active); in the experiment with CP335, 8.49 µM (active); in the experiment with DFO2036, 6.31 µM (active). In addition, the Potency in the experiment with DIV14 was 3.38 µM (active); in the experiment with DIV17, 3.38 µM (active); with Dd2 it was 5.62 µM (active); with ECU it was 7.94 µM (active); in the experiment on GB4 it was 7.57 µM (active). For the same compound, the Potency result in the experiment with CP266 and in the experiment on CP315 was “inactive” throughout.
On to `NS(=O)(=O)c1cc(C(=O)O)cc(N2CCCC2)c1Oc1ccccc1`, for which the Potency result in the experiment on CP265, in the experiment with CP268, in the experiment with CP269, with CP286, in the experiment on CP291 and with CP297 was “inactive” each time. For the same compound, the Potency result with CP305, in the experiment with CP315, with CP325, in the experiment on CP329, with CP335 and in the experiment with DFO2036 was “inactive” throughout. Moreover, the Potency result in the experiment with DIV14, in the experiment on DIV17, in the experiment on DIV30, in the experiment with Dd2, with ECU and with FAB9 was “inactive” throughout. Besides, in the experiment with GB4, the Potency entry is “inactive”.
With `COc1ccccc1N1CCN(CCCCNC(=O)c2ccc(-c3ccc(C(C)=O)cc3)cc2)CC1`, the Potency result with CP265, with CP266, in the experiment on CP268, in the experiment with CP269, in the experiment on CP291 and in the experiment with CP297 was “inactive” each time. The Potency result in the experiment with CP305, with CP315, in the experiment with CP325, in the experiment with CP329, with CP335 and in the experiment with DFO2036 was “inactive” in each case. The Potency result in the experiment on DIV14, in the experiment with DIV17, in the experiment with DIV30, with Dd2, in the experiment with ECU and in the experiment with FAB9 was “inactive” each time. In addition, the Potency result with GB4 is “inactive”.
Take `COc1ccc(C(Cl)=C(c2ccc(OC)cc2)c2ccc(OC)cc2)cc1`: the figures for the Potency with CP265, in the experiment with DFO2036 and in the experiment on ECU were 10 µM (active), 17.8 µM (active) and 2.24 µM (active), respectively. For the same compound, the Potency entry in the experiment with CP266, in the experiment with CP269, in the experiment on CP291, in the experiment on CP297, in the experiment with CP315 and with CP325 was “inactive” each time. In addition, the Potency result with CP329, in the experiment with DIV17, with DIV30 and in the experiment on GB4 was “inactive” each time.
As to `CN1CCN(CCC(=O)N2c3ccccc3Sc3ccc(C(F)(F)F)cc32)CC1`, the Potency entry in the experiment with CP265, with CP268, in the experiment on CP269, in the experiment with CP291, with CP297 and in the experiment on CP305 was “inactive” each time. For the same compound, the Potency result with CP315, in the experiment on CP325, with CP329, with DFO2036 and with FAB9 was “inactive” throughout. The Potency with DIV14 and in the experiment on DIV17 was 8.49 µM (active) each time.
For `Cc1cc(CC(=O)O)c(C)n1-c1ccc(Cl)cc1`, the Potency result in the experiment on CP265, in the experiment with CP266, in the experiment on CP268, in the experiment on CP269, in the experiment on CP286 and in the experiment with CP291 was “inactive” in each case. Further, the Potency result in the experiment with CP305, in the experiment with CP315, in the experiment on CP325, with CP329, with DFO2036 and in the experiment on FAB9 was “inactive” in each case. Besides, the Potency in the experiment on DIV17 was 16.9 µM (active).
In the case of `CN(C)CCC[C@@]1(c2ccc(F)cc2)OCc2cc(C#N)ccc21`, the Potency result in the experiment on CP265, in the experiment on CP266, in the experiment with CP268, in the experiment with CP286, with CP291 and with CP305 was “inactive” throughout. Also, the Potency entry in the experiment on CP325, with CP329, in the experiment with CP335, in the experiment with DFO2036, in the experiment on DIV14 and in the experiment on DIV17 was “inactive” each time. Further, the Potency entry in the experiment on DIV30, with ECU, with FAB9 and in the experiment with GB4 was “inactive” each time.
In the case of `Cc1cccc(C)c1NC(=O)CN1CCCC1`, the Potency entry with CP265, in the experiment with CP268, in the experiment with CP269, in the experiment on CP286, in the experiment with CP291 and in the experiment on CP297 was “inactive” throughout. Also, the Potency entry in the experiment with CP305, in the experiment on CP315, in the experiment on CP325, in the experiment with CP329, in the experiment with CP335 and in the experiment with DFO2036 was “inactive” in each case. For the same compound, the Potency result with DIV14, with DIV17, in the experiment on DIV30, in the experiment on Dd2, in the experiment on ECU and in the experiment on FAB9 was “inactive” throughout. In the experiment with GB4, the Potency result was “inactive”.
On to `O=[N+]([O-])c1cccc(S(=O)(=O)NCCNS(=O)(=O)c2cccc([N+](=O)[O-])c2)c1`, for which the Potency result in the experiment with CP265, in the experiment with CP266, with CP291, in the experiment on CP297, in the experiment with CP315 and in the experiment on CP325 was “inactive” each time. The Potency result in the experiment on CP329, with DFO2036, in the experiment with DIV30, in the experiment with Dd2 and in the experiment with FAB9 was “inactive” in each case.
On to `COc1cc(C(=S)N2CCOCC2)ccc1O`, for which the Potency result in the experiment with CP265, in the experiment with CP268, in the experiment with CP269, in the experiment on CP286, in the experiment with CP291 and in the experiment with CP297 was “inactive” throughout. Also, the Potency entry in the experiment with CP305, in the experiment on CP315, in the experiment on CP325, in the experiment with CP329, in the experiment with CP335 and in the experiment on DFO2036 was “inactive” in each case. The Potency entry with DIV14, in the experiment with DIV17, with DIV30, with Dd2, in the experiment with ECU and in the experiment on FAB9 was “inactive” in each case. Further, the Potency entry in the experiment with GB4 is “inactive”.
As for `O=C(NC1CCN(CCc2c[nH]c3ccccc23)CC1)c1ccccc1`, the Potency result in the experiment with CP265, with CP266, in the experiment on CP268, in the experiment on CP269, with CP291 and in the experiment on CP305 was “inactive” each time. Further, the Potency entry in the experiment with CP315, in the experiment with CP325, in the experiment on CP329, in the experiment on DFO2036, in the experiment on ECU and with FAB9 was “inactive” in each case.
`CN(C)CCN1C(=O)c2ccccc2N(C)c2ccccc21`: the Potency in the experiment with CP265 was 12.6 µM (active); in the experiment with CP297 it was 13.5 µM (active); in the experiment with Dd2, 11.2 µM (active); in the experiment with GB4, 9.53 µM (active). Also, the Potency result in the experiment with CP266, with CP315, in the experiment on CP329, with ECU and with FAB9 was “inactive” in each case.
With `CO[C@]12C[C@@H](COC(=O)c3cncc(Br)c3)CN(C)[C@@H]1Cc1cn(C)c3cccc2c13`, the Potency entry in the experiment on CP265, in the experiment on CP266, in the experiment on CP269, with CP315, in the experiment on CP325 and in the experiment with CP329 was “inactive” in each case. Besides, the Potency result in the experiment with ECU and with FAB9 was “inactive” each time.
As to `NCc1ccccc1Sc1ccccc1CO`, the Potency result in the experiment on CP265, in the experiment on CP266, in the experiment on CP269, with CP286, in the experiment on CP291 and with CP305 was “inactive” in each case. For the same compound, the Potency result in the experiment with CP315, in the experiment on CP325, in the experiment on CP329, with DFO2036, in the experiment with ECU and in the experiment with FAB9 was “inactive” each time. The Potency in the experiment on DIV14 was 13.5 µM (active); with Dd2, 10 µM (active).
